Assay results as given in PubChem BioAssay AID1852 (Sanford-Burnham Center for Chemical Genomics, 2009).
The campaign covered roughly 2,500 compounds. About 1,100 (44%) were called active. The set was probably picked from earlier hits. Some of the results follow. Values without a mark were called inactive.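 Rule for the calls: active = inhibition above 50% at 4 µM in the single-point screen; inactive = inhibition of 50% or less.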

test: blockers of TNF-a NF-kB luciferase induction – cell-based, HEK293T NF-kB-Luc, luminescence, selectivity assay for NOD1/NOD2 signaling inhibitor project, primary screen (AID 1852); details: TNF-a induced, 14 h, at 4 µM, hits give high values

**Q.** Which inhibition does the source give for Cc1ccc(C(=O)c2cnc3cc4c(cc3c2S(=O)(=O)c2ccccc2)OCCO4)cc1 here?
**A.** -56.6%

**Q.** Which inhibition does the source give for COc1ccc2[nH]c(=O)c(CN(Cc3cccnc3)S(=O)(=O)c3ccccc3F)cc2c1 here?
**A.** 50.9% (active)

**Q.** With O=C(N/N=C\c1ccc([N+](=O)[O-])s1)C1COc2ccccc2O1 (configuration not stated) as the compound, how does the inhibition read?
**A.** 17.5%

**Q.** For CCc1ccc(C(=O)OCC(=O)c2c(N)n(CC(C)C)c(=O)n(C)c2=O)cc1, which inhibition is on record?
**A.** 23.2%

**Q.** Which inhibition does the source give for C/C(=N\NC(=O)c1n[nH]c2c1CCC2)c1cccs1 here?
**A.** 46.3%

**Q.** For Cc1c(CCC(=O)O)c(=O)oc2c(C)c(OCc3ccccc3Cl)ccc12, which inhibition is on record?
**A.** 17.1%

**Q.** For CCOc1ccc(/C=N/NC(=O)C(O)c2ccccc2)c(O)c1 (configuration not stated), which inhibition is on record?
**A.** 45.4%

**Q.** For CCOc1ccc(Nc2ncnc3ccc([N+](=O)[O-])cc23)cc1, which inhibition is on record?
**A.** 63.8% (active)

**Q.** For O=C(c1cnc(N2CCN(c3ccccn3)CC2)c2ccccc12)N1CCN(c2cccc(Cl)c2)CC1, which inhibition is on record?
**A.** 53.2% (active)

**Q.** With Cc1cc(OCC(=O)Nc2ccncc2)cc(C)c1Cl as the compound, how does the inhibition read?
**A.** 41%

**Q.** With Brc1ccc2ncnc(Nc3ccc(N4CCOCC4)cc3)c2c1 as the compound, how does the inhibition read?
**A.** 83.9% (active)

**Q.** With COc1ccccc1N1CCN(c2nc(C)nc3c2oc2ccccc23)CC1 as the compound, how does the inhibition read?
**A.** 68.6% (active)

**Q.** With COc1cccc(C(=O)/C=C/Nc2ccc(S(=O)(=O)Nc3cccc(C(C)=O)c3)cc2)c1 as the compound, how does the inhibition read?
**A.** 46.2%

**Q.** With CC(C)Cc1ccc(C(C)C(=O)Nc2cccnc2)cc1 (configuration not stated) as the compound, how does the inhibition read?
**A.** 22.5%

**Q.** With O=C1/C(=C/c2ccc(O)c([N+](=O)[O-])c2)SC(=S)N1Cc1ccccc1 as the compound, how does the inhibition read?
**A.** 88.5% (active)

**Q.** With COc1cc(/C=N/Nc2nc3c(c(=O)n(C)c(=O)n3C)n2Cc2ccccc2)ccc1OC(=O)c1ccco1 as the compound, how does the inhibition read?
**A.** 52.5% (active)

**Q.** With COCC1CCCN(C(=O)c2cc(COc3ccc4ncccc4c3)on2)C1 (configuration not stated) as the compound, how does the inhibition read?
**A.** 33.2%

**Q.** Which inhibition does the source give for O=C(OCn1ncc(Cl)c(Cl)c1=O)c1ccccc1Cl here?
**A.** 94.2% (active)

**Q.** With CC1=C(C(=O)OCc2ccc3c(c2)OCO3)C(c2ccc(O)c([N+](=O)[O-])c2)NC(=O)N1 (configuration not stated) as the compound, how does the inhibition read?
**A.** 58% (active)

**Q.** With C=CCn1c(O)c(N=NC(=S)Nc2ccc(OC)cc2)c2ccccc21 as the compound, how does the inhibition read?
**A.** 96.3% (active)

**Q.** For Oc1c(N=NC(=S)Nc2ccccc2F)c2ccccc2n1Cc1ccccc1F, which inhibition is on record?
**A.** 7.6%

**Q.** For Nc1ccc2c(c1)C(=O)C(=O)c1ccccc1-2, which inhibition is on record?
**A.** 97.6% (active)

**Q.** With COC(=O)c1ccc(NC(=O)c2ccccc2NS(=O)(=O)c2ccccc2)cc1 as the compound, how does the inhibition read?
**A.** 32.6%

**Q.** Which inhibition does the source give for CC1CC(=O)N(c2ccc(NCCc3ccccc3)c([N+](=O)[O-])c2)C1=O (configuration not stated) here?
**A.** -4.9%

**Q.** With C/C(CC(=O)Nc1cccnc1)=N\NC(=O)c1ccc([N+](=O)[O-])c(Cl)c1 as the compound, how does the inhibition read?
**A.** 15.3%

**Q.** For Cc1cccc(CSc2cccc3cccnc23)c1, which inhibition is on record?
**A.** 104% (active)

**Q.** With O=C(Nc1ccc(F)cc1)c1nn(-c2ccccc2)c(=O)cc1Cl as the compound, how does the inhibition read?
**A.** -30.5%

**Q.** For Cc1ccc(-n2c(O)c(/C=C3/C(c4ccccc4)=Nc4ccccc43)c(=O)[nH]c2=O)cc1, which inhibition is on record?
**A.** 28.1%

**Q.** For O=c1[nH]c(=O)n(Cc2ccco2)c2c1C(C(F)(F)F)(C(F)(F)F)N=C(c1ccc(F)cc1)N2, which inhibition is on record?
**A.** 90.9% (active)

**Q.** Which inhibition does the source give for O=C(CN(Cc1ccccc1)S(=O)(=O)c1ccc2c(c1)OCCO2)Nc1ccc2c(c1)OCCO2 here?
**A.** 8.4%

**Q.** Which inhibition does the source give for CCc1cc(C(=O)NC2CCCN(Cc3ccccc3F)C2)n(C)n1 (configuration not stated) here?
**A.** 57.5% (active)

**Q.** With FC(F)(F)c1cc(Sc2ccccc2)nc(-c2ccccn2)n1 as the compound, how does the inhibition read?
**A.** -4.1%

**Q.** Which inhibition does the source give for N#CC(c1ccccc1)c1ccc2c(C(F)(F)F)cc(C(F)(F)F)nc2n1 (configuration not stated) here?
**A.** 20.4%

**Q.** For S=c1[nH]nc(-c2cc(-c3ccccc3)n[nH]2)n1/N=C/C(Br)=C/c1ccccc1, which inhibition is on record?
**A.** 105% (active)

**Q.** Which inhibition does the source give for CCN1C(=O)/C(=C/c2nc3ccccc3c(=O)n2-c2ccc(C)cc2)c2ccccc21 here?
**A.** 23.6%

**Q.** With Cc1sc2ncnc(N3CCN(S(=O)(=O)c4ccc(F)cc4)CC3)c2c1C as the compound, how does the inhibition read?
**A.** 15%

**Q.** For Nc1ncnc(N2CCc3ccccc32)c1[N+](=O)[O-], which inhibition is on record?
**A.** 99.8% (active)

**Q.** For COc1ccc(C)cc1NC(=O)c1sc2ncnc(N3CCN(c4ccccn4)CC3)c2c1C, which inhibition is on record?
**A.** -10%

**Q.** Which inhibition does the source give for CCC(C)Cn1c(C)nc2ccccc21 (configuration not stated) here?
**A.** 28%

**Q.** Which inhibition does the source give for Cc1ccc(Cl)cc1N1CCN(C(=O)CSc2nnc3n2C(C)(C)Cc2ccccc2-3)CC1 here?
**A.** 95.1% (active)

**Q.** With CC(C)c1noc2ncc(C(=O)c3cc(Cl)cc(Cl)c3O)cc12 as the compound, how does the inhibition read?
**A.** 60.1% (active)

**Q.** Which inhibition does the source give for CC(=O)N1CC(C)Sc2ccc(S(=O)(=O)NCc3ccc(Cl)cc3)cc21 (configuration not stated) here?
**A.** 11.8%

**Q.** Which inhibition does the source give for Cc1c(-c2ccccc2)oc2c(C(=O)N3CCN(c4ccc([N+](=O)[O-])cc4)CC3)cccc2c1=O here?
**A.** 60.9% (active)

**Q.** Which inhibition does the source give for O=C(NNC(=O)c1ccccc1OCc1ccc(F)cc1)c1ccccc1O here?
**A.** 51.1% (active)

**Q.** With O=C(CN1C(=O)c2ccccc2S1(=O)=O)c1ccc2c(c1)OCCO2 as the compound, how does the inhibition read?
**A.** 95% (active)

**Q.** For O=C(c1cc(COc2ccc3ncccc3c2)on1)N1CCCCCC1, which inhibition is on record?
**A.** 31.2%

**Q.** For O=C(NC1CCCCC1)N1CCN(c2nc(-c3ccccc3)cs2)CC1, which inhibition is on record?
**A.** 48.4%

**Q.** For Clc1ccc(Nc2ncnc3ccc(Br)cc23)cc1, which inhibition is on record?
**A.** 49.1%

**Q.** Which inhibition does the source give for Cc1nc2ccc(NS(=O)(=O)c3ccc(F)c(C)c3)cc2[nH]1 here?
**A.** 42.8%

**Q.** With Cc1ccc(NC(=S)NC(=O)c2ccc(F)cc2)cc1S(=O)(=O)Nc1cccc(Cl)c1 as the compound, how does the inhibition read?
**A.** 32.5%

**Q.** With Cn1nccc1C(=O)NC1CCCc2c1cnn2-c1ccc(C(C)(C)C)cc1 (configuration not stated) as the compound, how does the inhibition read?
**A.** 72.8% (active)

**Q.** For Cc1ccccc1NC1=C/C(=N\S(=O)(=O)c2cccs2)c2ccccc2C1=O, which inhibition is on record?
**A.** 108% (active)

**Q.** With O=c1c(Cl)c(Cl)cnn1Cc1nnc(-c2ccc(Cl)cc2)o1 as the compound, how does the inhibition read?
**A.** 51.5% (active)

**Q.** Which inhibition does the source give for COc1cccc2sc(N(CCCN(C)C)C(=O)CCS(=O)(=O)c3ccccc3)nc12 here?
**A.** 44.2%

**Q.** Which inhibition does the source give for CN1C(=O)/C(=C/c2cc(N=Nc3ccccc3)ccc2O)SC1=S here?
**A.** 98.2% (active)

**Q.** For CC(C)(C)c1ccc(C(=O)Nc2sc3c(c2C(=O)O)CCC3)cc1, which inhibition is on record?
**A.** -51.1%

**Q.** For CC(C)(C)C(=O)/C(=C/c1ccc(Cl)cc1)n1cncn1, which inhibition is on record?
**A.** 73.3% (active)

**Q.** For COc1ccc(-n2c(C)c([N+](=O)[O-])c3ccc(O)c(CN(C)C)c32)cc1, which inhibition is on record?
**A.** 84.4% (active)

**Q.** Which inhibition does the source give for CCCCN(C)S(=O)(=O)c1ccc(C(=O)Nc2nnc(-c3cccs3)o2)cc1 here?
**A.** 55.8% (active)

**Q.** Which inhibition does the source give for COC(=O)c1ccccc1OCCCOc1ccc(C)cc1OC here?
**A.** -116%

**Q.** Which inhibition does the source give for c1ccc(CC2CCN(c3ncnc4sccc34)CC2)cc1 here?
**A.** 42.7%

**Q.** For Cc1nc([N+](=O)[O-])c(Br)n1CC(=O)c1ccc2ccccc2c1, which inhibition is on record?
**A.** 25.6%
